In the supplement of paper PMC8728848:
The entries come from a sample that favours the strongest signals as a whole.

Experiments:
Experiment in all cases: glycan array binding signal (z-score within array); higher = stronger binding
Conditions in all cases: glycan notation: IUPAC condensed, linker removed
[1] = target: Fuc(a1-2)Gal(b1-3)GlcNAc(b1-3)Gal(b1-4)Glc
In short: (§1)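 The Consortium for Functional Glycomics database supplied 3228 glycan arrays, of which those lacking an available protein sequence were dropped. The binding signal, a within-array Z-score, was averaged across arrays of the same protein sequence and across linkers. Negative scores can be read as non-binding.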

[2] = target: Fuc(a1-2)Gal(b1-4)Glc
In short: as §1

[3] = target: Fuc(a1-2)Gal(b1-4)GlcNAc(b1-3)GalNAc
In short: as §1

[4] = target: Fuc(a1-2)Gal6S(b1-3)GlcNAc
In short: as §1

[5] = target: Fuc(a1-2)[Gal(a1-3)]Gal(b1-4)[Fuc(a1-3)]GlcNAc
In short: as §1

[6] = target: Fuc(a1-2)[GalNAc(a1-3)]Gal(b1-3)GalNAc(b1-3)Gal(a1-4)Gal(b1-4)Glc
In short: as §1

[7] = target: Fuc(a1-2)[GalNAc(a1-3)]Gal(b1-4)GlcNAc(b1-2)Man(a1-3)[Fuc(a1-2)[GalNAc(a1-3)]Gal(b1-4)GlcNAc(b1-2)Man(a1-6)]Man(b1-4)GlcNAc(b1-4)GlcNAc
In short: as §1

[8] = target: Fuc(a1-3)[Gal(b1-4)]GlcNAc(b1-3)GalNAc
In short: as §1

[9] = target: Gal(a1-3)Gal(b1-4)GlcNAc(b1-2)Man
In short: as §1

[10] = target: Gal(a1-4)GlcNAc
In short: as §1

[11] = target: Gal(b1-3)Gal(b1-4)GlcNAc
In short: as §1

[12] = target: Gal(b1-3)GalNAc(b1-3)Gal
In short: as §1

[13] = target: Gal(b1-3)GalNAc(b1-4)Gal(b1-4)Glc
In short: as §1

[14] = target: Gal(b1-3)GalNAc(b1-4)[Neu5Ac(a2-3)]Gal(b1-4)Glc
In short: as §1

[15] = target: Gal(b1-3)[Neu5Ac(a2-6)]GalNAc
In short: as §1

[16] = target: Gal(b1-4)GlcNAc(b1-2)Man(a1-3)[Gal(b1-4)GlcNAc(b1-2)Man(a1-6)]Man(b1-4)GlcNAc(b1-4)GlcNAc
In short: as §1

[17] = target: Gal(b1-4)GlcNAc(b1-2)Man(a1-3)[Man(a1-6)]Man(b1-4)GlcNAc(b1-4)GlcNAc
In short: as §1

[18] = target: Gal(b1-4)GlcNAc(b1-2)[Gal(b1-4)GlcNAc(b1-6)]Man(a1-6)[Gal(b1-4)GlcNAc(b1-2)Man(a1-3)]Man(b1-4)GlcNAc(b1-4)[Fuc(a1-6)]GlcNAc
In short: as §1

[19] = target: Gal(b1-4)GlcNAc(b1-3)Gal(b1-3)GlcNAc
In short: as §1

[20] = target: Gal(b1-4)GlcNAc(b1-3)Gal(b1-4)GlcNAc
In short: as §1

[21] = target: Gal(b1-4)GlcNAc(b1-3)Gal(b1-4)GlcNAc(b1-3)Gal(b1-4)GlcNAc(b1-3)Gal(b1-4)GlcNAc(b1-3)Gal(b1-4)GlcNAc(b1-2)Man(a1-3)[Gal(b1-4)GlcNAc(b1-3)Gal(b1-4)GlcNAc(b1-3)Gal(b1-4)GlcNAc(b1-3)Gal(b1-4)GlcNAc(b1-3)Gal(b1-4)GlcNAc(b1-2)Man(a1-6)]Man(b1-4)GlcNAc(b1-4)GlcNAc
In short: as §1

[22] = target: Gal3S(b1-3)[Fuc(a1-4)]GlcNAc
In short: as §1

[23] = target: Gal3S(b1-4)Glc
In short: as §1

[24] = target: Gal6S(b1-3)GlcNAc6S
In short: as §1

[25] = target: Gal6S(b1-4)Glc
In short: as §1

[26] = target: Gal6S(b1-4)Glc6S
In short: as §1

[27] = target: Gal6S(b1-4)GlcNAc
In short: as §1

[28] = target: Gal6S(b1-4)GlcNAc6S
In short: as §1

[29] = target: GalNAc3S(b1-4)GlcNAc3S
In short: as §1

[30] = target: GalNAc4S6S(b1-4)GlcNAc
In short: as §1

[31] = target: Glc(b1-6)Glc
In short: as §1

[32] = target: GlcA(b1-3)Gal
In short: as §1

[33] = target: GlcA(b1-3)GlcNAc
In short: as §1

[34] = target: GlcA3S(b1-3)Gal(b1-4)GlcNAc(b1-3)Gal(b1-4)Glc
In short: as §1

[35] = target: GlcNAc(b1-2)Man(a1-3)[GlcNAc(b1-4)][GlcNAc(b1-2)Man(a1-6)]Man(b1-4)GlcNAc(b1-4)[Fuc(a1-6)]GlcNAc
In short: as §1

[36] = target: GlcNAc(b1-2)[GlcNAc(b1-4)]Man(a1-3)[GlcNAc(b1-2)Man(a1-6)]Man(b1-4)GlcNAc(b1-4)GlcNAc
In short: as §1

[37] = target: GlcNAc(b1-2)[GlcNAc(b1-6)]Man(a1-6)[GlcNAc(b1-2)Man(a1-3)]Man(b1-4)GlcNAc(b1-4)GlcNAc
In short: as §1

[38] = target: GlcNAc(b1-3)GalNAc
In short: as §1

[39] = target: Kdn(a2-3)Gal(b1-3)GalNAc
In short: as §1

[40] = target: Man(a1-3)[Man(a1-6)]Man
In short: as §1

[41] = target: Man(a1-3)[Man(a1-6)]Man(b1-4)GlcNAc(b1-4)[Fuc(a1-6)]GlcNAc
In short: as §1

[42] = target: Neu5Ac(a2-3)Gal(b1-3)GlcNAc(b1-2)Man
In short: as §1

[43] = target: Neu5Ac(a2-3)Gal(b1-4)GlcNAc(b1-2)Man(a1-3)[Neu5Ac(a2-6)Gal(b1-4)GlcNAc(b1-2)Man(a1-6)]Man(b1-4)GlcNAc(b1-4)GlcNAc
In short: as §1

[44] = target: Neu5Ac(a2-3)Gal(b1-4)[Fuc(a1-3)]GlcNAc6S
In short: as §1

[45] = target: Neu5Ac(a2-6)Gal(b1-4)GlcNAc(b1-2)Man(a1-3)[Gal(b1-4)GlcNAc(b1-2)Man(a1-6)]Man(b1-4)GlcNAc(b1-4)GlcNAc
In short: as §1

[46] = target: Neu5Ac(a2-6)Gal(b1-4)GlcNAc(b1-3)Gal(b1-4)GlcNAc(b1-3)Gal(b1-4)GlcNAc(b1-2)Man(a1-3)[Neu5Ac(a2-6)Gal(b1-4)GlcNAc(b1-3)Gal(b1-4)GlcNAc(b1-3)Gal(b1-4)GlcNAc(b1-2)Man(a1-6)]GalNAc
In short: as §1

[47] = target: Neu5Ac(a2-6)GalNAc
In short: as §1

[48] = target: Neu5Ac(b2-6)GalNAc
In short: as §1

[49] = target: Neu5Gc(a2-8)Neu5Ac(a2-3)Gal(b1-4)GlcNAc
In short: as §1

B1: Epa1to9 (Candida glabrata) (protein)
chain: MGSSHHHHHHSSGLVPRGSHMTSSNDISLASKDPTTFPLGCSPDITTPKKGLSMELYSYDFRKKGSYPCWDAAYLDPNYPRTGYKSHRLLAKVDGVTGNINFYYHATKGCTPQLGHLPASYNYPKPLTMTNFTMLLYGYFRPKVTGFHTFTISADDLLFVNFGAGNAFDCCRRDSSADHFGNYQAYAIWGSKTAKDELTVHLDAGVYYPIRLFYNNRDYHGALSFTFKTESNENTVSDFSEYFFSLDDTEEGCPGLISYD
glycan array binding signal (z-score) [1]: -0.354
glycan array binding signal (z-score) [2]: -0.307
glycan array binding signal (z-score) [3]: -0.34
glycan array binding signal (z-score) [4]: 0.035
glycan array binding signal (z-score) [5]: -0.276
glycan array binding signal (z-score) [6]: -0.349
glycan array binding signal (z-score) [7]: -0.318
glycan array binding signal (z-score) [8]: -0.293
glycan array binding signal (z-score) [9]: 0.008
glycan array binding signal (z-score) [10]: 1.94
glycan array binding signal (z-score) [11]: 4.22
glycan array binding signal (z-score) [12]: 3.67
glycan array binding signal (z-score) [13]: 4.67
glycan array binding signal (z-score) [14]: 2.83
glycan array binding signal (z-score) [15]: 4.47
glycan array binding signal (z-score) [16]: 1.17
glycan array binding signal (z-score) [17]: -0.161
glycan array binding signal (z-score) [18]: 3.13
glycan array binding signal (z-score) [19]: -0.107
glycan array binding signal (z-score) [20]: -0.064
glycan array binding signal (z-score) [21]: 0.122
glycan array binding signal (z-score) [22]: -0.345
glycan array binding signal (z-score) [23]: -0.283
glycan array binding signal (z-score) [24]: 4.86
glycan array binding signal (z-score) [25]: 5.05
glycan array binding signal (z-score) [26]: 7.26
glycan array binding signal (z-score) [27]: 4.98
glycan array binding signal (z-score) [28]: 10.6
glycan array binding signal (z-score) [29]: -0.353
glycan array binding signal (z-score) [30]: -0.346
glycan array binding signal (z-score) [31]: -0.333
glycan array binding signal (z-score) [32]: -0.315
glycan array binding signal (z-score) [33]: -0.346
glycan array binding signal (z-score) [34]: -0.35
glycan array binding signal (z-score) [35]: -0.354
glycan array binding signal (z-score) [36]: -0.295
glycan array binding signal (z-score) [37]: -0.344
glycan array binding signal (z-score) [38]: -0.352
glycan array binding signal (z-score) [39]: -0.38
glycan array binding signal (z-score) [40]: -0.287
glycan array binding signal (z-score) [41]: -0.339
glycan array binding signal (z-score) [42]: -0.33
glycan array binding signal (z-score) [43]: -0.322
glycan array binding signal (z-score) [44]: -0.36
glycan array binding signal (z-score) [45]: -0.246
glycan array binding signal (z-score) [46]: -0.309
glycan array binding signal (z-score) [47]: -0.343
glycan array binding signal (z-score) [48]: -0.346
glycan array binding signal (z-score) [49]: -0.338
